According to PubChem BioAssay (NCI):
Values joined by “and” are separate entries in the source; they are usually repeats but may differ in a detail not shown here. Equal entries are not always repeated. The panel holds about 83,000 compounds, 20% with a hit somewhere; the sample as a whole holds those more often.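 Step 1: grow cells in 96-well plates. Step 2: add test compound at a single concentration. Step 3: incubate 48 h. Step 4: record percent growth.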 Active and inactive are the calls of the source. The calls were made as follows: active = growth percent below 10; inactive = the rest.

How the values were obtained:
Assay in all cases: NCI-60 one-dose screen, 48 h (100 = growth as untreated, 0 = no growth, -100 = all killed)
Conditions in all cases: 10 µM unless noted
[1] = test system: NCI-H226 lung
[2] = test system: NCI-H322M lung
[3] = test system: HOP-62 NSCLC
[4] = test system: NCI-H460 lung
[5] = test system: HOP-92 NSCLC
[6] = test system: NCI-H522 lung
[7] = test system: A549/ATCC NSCLC
[8] = test system: 786-0 renal
[9] = test system: COLO 205 colon

Compound	growth [1]	growth [2]	growth [3]	growth [4]	growth [5]	growth [6]	growth [7]	growth [8]	growth [9]
CCN(CC)CCOc1ccc(C(=C(c2ccccc2)C2CCCC2)c2ccc(OCCN(CC)CC)cc2)cc1	12.8% (inactive)	59.5% (inactive)	50.2% (inactive)	17.2% (inactive)	-30.8% (active)	2.43% (active)	37.4% (inactive)	62.6% (inactive)	-83.9% (active)
CCCC[n+]1ccc(SCC(=O)n2ccc3ccccc32)c2ccccc21	71.1% (inactive)	96.4% (inactive)	103% (inactive)	97.8% (inactive)	138% (inactive)	83.2% (inactive)	87.5% (inactive)	106% (inactive)	99.8% (inactive)
COc1cc(NC(=O)Nc2cccc(-c3cc(=O)c4c(OC)c(OC)c(OC)cc4o3)c2)cc(OC)c1OC	49.7% (inactive)	64.4% (inactive)	49.7% (inactive)	31.5% (inactive)	-8.97% (active)	39.6% (inactive)	57.2% (inactive)	35.3% (inactive)	58.1% (inactive)
CCOC(=O)C1=C(C)NC(C)=C(C(=O)OC(C)C)C1c1cccc(C#N)c1 (configuration not stated)	98.1% (inactive)	100% (inactive)	101% (inactive)	101% (inactive)	114% (inactive)	92.7% (inactive)	100% (inactive)	90.6% (inactive)	114% (inactive)
Cc1ccccc1N1CCN(C2=C(Cl)C(=O)c3ncccc3C2=O)CC1	94.2% (inactive)		59.5% (inactive)	53.1% (inactive)	118% (inactive)	-28% (active)	99.6% (inactive)	91% (inactive)	31.8% (inactive)
COC(=O)c1ccc(NC2=C(Cl)C(=O)C(C)=C(C)C2=O)cc1	72.9% (inactive)	99.6% (inactive)	66.2% (inactive)	79.3% (inactive)	64.9% (inactive)	53.1% (inactive)	81.5% (inactive)	84.9% (inactive)	104% (inactive)
CNCCN(C)c1ccc(Nc2cc(NC3CC3)n3ncc(C#N)c3n2)cc1NC(C)=O	10.6% (inactive)	10.5% (inactive)	13.4% (inactive)	8.31% (active)	-9.1% (active)	-35.4% (active)	12% (inactive)	12.8% (inactive)	4.36% (active)
C/C=C/CC(C)C(O)[C@H](NC(=O)[C@@H]1CCCN1C(=O)[C@](C)(CC)NC(=O)CCCCCCCCC)C(=O)N[C@@](C)(CC)C(=O)N[C@@H](CCC(N)=O)C(=O)N[C@H](CCC(N)=O)C(=O)NC(C)(C)C(=O)NC(C)(C)C(=O)N[C@@H](CCC(N)=O)C(=O)N[C@H](CC(C)C)C(=O)N[C@H](CO)CC(C)C (some centres not stated)	49% (inactive) and -24.9% (active)	69.8% (inactive) and -15.9% (active)	56.3% (inactive) and -78.5% (active)	63.6% (inactive) and -72.2% (active)	75.3% (inactive) and -53.5% (active)	14.7% (inactive) and -74.4% (active)	76% (inactive) and 9.75% (active)	47.7% (inactive) and -80.3% (active)	48.7% (inactive) and -50.7% (active)
CCCCCC[n+]1ccc(SCC(=O)n2ccc3ccccc32)c2ccccc21	79.5% (inactive)	94% (inactive)	90.2% (inactive)	99.5% (inactive)	81.2% (inactive)	73.5% (inactive)	101% (inactive)	102% (inactive)	99.4% (inactive)
Cc1ccc(NC2=C(Cl)C(=O)c3nc(C)ccc3C2=O)c(C)c1	23.2% (inactive)		47.2% (inactive)	46.2% (inactive)	84.7% (inactive)	-38.3% (active)	46.5% (inactive)	23.7% (inactive)	98% (inactive)
O=c1c2cc(-c3ccc(F)cc3F)ccc2n(O)c(=O)n1-c1cccc(C(F)(F)F)c1	14.3% (inactive)	5.99% (active)	-9.23% (active)	6.68% (active)	-30% (active)	-14.2% (active)	6.74% (active)	30.9% (inactive)	73.9% (inactive)
CSc1ccc(C(=NNS(=O)(=O)c2ccc(C)cc2)c2ccc(Cl)cc2)cc1	98% (inactive)	92.7% (inactive)	98.6% (inactive)	104% (inactive)	86.9% (inactive)	94.4% (inactive)	99.6% (inactive)	104% (inactive)	119% (inactive)
CC(Nc1c(C#N)cnc2ccc(-c3cncc(-c4n[nH]c(=O)o4)c3)cc12)c1ccccc1 (configuration not stated)	2.2% (active)	-4.15% (active)	8.5% (active)	11.1% (inactive)	-20.9% (active)	-20% (active)	17.7% (inactive)	9.83% (active)	-6.04% (active)
CC(=O)c1c([Si](C)(C)C)c2cc(C#N)ccn2c1C(=O)c1ccc(Br)cc1	76.9% (inactive)	85.3% (inactive)	88.3% (inactive)	95.5% (inactive)	81.9% (inactive)	70.5% (inactive)	90.3% (inactive)	76.5% (inactive)	104% (inactive)
NC(=O)c1c(NC(=O)c2ccc(C(F)(F)F)cc2)sc2c1CCC(=O)C2	-24% (active)	92.1% (inactive)	13.5% (inactive)	19.1% (inactive)	-25.3% (active)	-25.9% (active)	12.1% (inactive)	24.5% (inactive)	-64.7% (active)
O=C(CN1CCN(c2cc(=O)[nH]c3ccc(F)cc23)CC1)N(c1ccccc1)c1ccccc1	103% (inactive)	104% (inactive)	102% (inactive)	104% (inactive)	98.4% (inactive)	98.3% (inactive)	115% (inactive)	96% (inactive)	115% (inactive)
O=C(/C=C/c1ccc(F)cc1)Nc1cccc2cccnc12	97.8% (inactive)	101% (inactive)	98.5% (inactive)	89.4% (inactive)	108% (inactive)	97.5% (inactive)	107% (inactive)	108% (inactive)	114% (inactive)
Cn1cc(-c2nnc(N)nc2-c2c[nH]c3ccc(F)cc23)c2cc(Br)ccc21	27.4% (inactive)	41.8% (inactive)		13.8% (inactive)	56.5% (inactive)	-0.551% (active)	38.6% (inactive)	21.5% (inactive)	9.15% (active)
CCOC(=O)Nc1ccc2c(ccn2C(=O)c2cccc(F)c2)c1	53.5% (inactive)	61.8% (inactive)	35.2% (inactive)	14.8% (inactive)	76% (inactive)	0.367% (active)	47.6% (inactive)	57.5% (inactive)	-3.54% (active)
CC(C)[C@H]1c2[nH]c3ccccc3c2C[C@H]2C(=O)N(CCCCCCC(=O)NO)CC(=O)N12	102% (inactive)	88.4% (inactive)	85.7% (inactive)	78.5% (inactive)	74.9% (inactive)	42.8% (inactive)	98.7% (inactive)	97.3% (inactive)	83.8% (inactive)
CCN(CC)CCOc1ccc(C(=C(C)Cc2ccc(OC)cc2)c2ccc(OCCN(CC)CC)cc2)cc1	81.3% (inactive)	81.5% (inactive)	62.6% (inactive)	38.4% (inactive)	19.9% (inactive)	76.8% (inactive)	52.6% (inactive)	60.5% (inactive)	-78.2% (active)
NC(=S)n1c(=O)n(-c2cccc(C(F)(F)F)c2)c(=O)c2cc(-c3ccc(F)cc3F)ccc21	9.53% (active)	6.11% (active)	1.42% (active)	6.23% (active)	-29.9% (active)	-4.04% (active)	7.29% (active)	11.4% (inactive)	37.5% (inactive)
COc1cc(C(=O)c2cc(C(C)=O)c3cccc(C)n23)cc(OC)c1OC	51.6% (inactive)	69.2% (inactive)	36.7% (inactive)	16.1% (inactive)	33.5% (inactive)	19.3% (inactive)	50.2% (inactive)	47.1% (inactive)	11% (inactive)
CC(=C(c1ccc(OCCN(C)C)cc1)c1ccc(OCCN(C)C)cc1)c1ccc(Cl)cc1	-11.9% (active)		-57.8% (active)	-71.9% (active)	-9.45% (active)	-64.5% (active)	-65% (active)	-67.5% (active)	-50% (active)
CCN(CC)c1ccc(/C=N/NC(=O)c2ccc(NS(C)(=O)=O)cc2)c(O)c1	39.3% (inactive)		13.2% (inactive)	3.18% (active)	38.9% (inactive)	12.5% (inactive)	12.3% (inactive)	1.77% (active)	5.67% (active)
Fc1ccc2nc(-c3cnn4cccnc34)sc2c1	83.1% (inactive)	67.5% (inactive)	85.1% (inactive)	88.2% (inactive)	78.9% (inactive)	93.5% (inactive)	81% (inactive)	101% (inactive)	102% (inactive)
O=C(CCCCCCN1CC(=O)N2[C@@H](c3ccccc3Br)c3[nH]c4ccccc4c3C[C@H]2C1=O)NO	99.7% (inactive)	66.1% (inactive)	61.5% (inactive)	51.8% (inactive)	29% (inactive)	-5.74% (active)	88.4% (inactive)	87.3% (inactive)	42.8% (inactive)
Cc1ccc([C@H]2c3[nH]c4ccccc4c3C[C@H]3C(=O)N(CCCCCCC(=O)NO)CC(=O)N23)s1	94% (inactive)	67.4% (inactive)	68% (inactive)	57.3% (inactive)	51.2% (inactive)	41.1% (inactive)	85.5% (inactive)	89.3% (inactive)	67.9% (inactive)
